{"source": "PubChem BioAssay (EPA / NIEHS)", "note": "Calls of active or inactive are those of the source. Rule for the calls: active = hit-call score of the fitted dose curve at least 0.9, where 1 is the maximum; inactive = score below 0.9."}
{"experiment": "Tanguay_ZF_120hpf_TCHR: Oregon State University Tanguay Lab 120 Hour Post-fertilization zebrafish Assay for Touch Responsive (AID 2284403)", "experimental": "Tanguay_ZF_120hpf is a whole embryo, multiplexed endpoint assay using zebrafish larvae exposed for 120 hours post fertilization on a 96-well plate.Tanguay_ZF_120hpf_TCHR is one of one assay component(s) measured or calculated from the Tanguay_ZF_120hpf assay. It is designed to make measurements of zebrafish development as detected with brightfield microscopy of developing zebrafish embryos.Data from the assay component Tanguay_ZF_120hpf_TCHR was analyzed into 1 assay endpoints. This assay endpoint, Tanguay_ZF_120hpf_TCHR, was analyzed in the positive analysis fitting direction relative to DMSO as the negative control and baseline of activity. Using a type of morphology reporter, gain-of-signal activity can be used to understand changes in developmentals as they relate to the whole embryo. To generalize the intended target to other relatable targets, this assay endpoint is annotated to the zebrafish development intended target family, where the subfamily is embryonic functional response.\nZebrafish husbandry: Tropical 5D wild-type adult zebrafish were housed in at an approximate density of 1000 per 100 gallon tank at the Sinnhuber Aquatic Research Laboratory, Oregon State University, Corvallis, OR. Each tank was kept at standard laboratory conditions of 28C on a 14-h light/10-h dark photoperiod in fish water consisting of reverse osmosis water supplemented with a commercially available salt (Instant Ocean). Spawning funnels were placed into the tanks the night prior, and embryos were collected and staged. To increase bioavailability, the chorion was enzymatically removed using pronase (63.6mg/ml, >/= 3.5U/mg, Sigma-Aldrich: P5147) at 4 hours post fertilization (hpf) using a custom automated dechorionator.Chemical exposures: Six hpf dechorionated embryos were placed 1 embryo per well in a 96-well plate prefilled with 90 ul of EM using automated embryo placement systems (AEPS). Ten microliters of each row of dilution plate 2 was added to 2 exposure plates. The final DMSO concentration used was 0.64% (vol/vol). Thirty-two embryos were also exposed to 5uM trimethyltin chloride (positive control). Plates were sealed to prevent evaporation and foil covered to reduce light exposure and kept in a 28C incubator. Embryos were statically exposed until 120 hpf. At 24 hpf, embryos were assessed for photomotor response using a custom photomotor response analysis tool (PRAT) and for developmental toxicity endpoints (MO24: mortality at 24 hpf, DP: developmental progression, SM: spontaneous movement, and NC: notochord distortion). At 120 hpf, locomotor activity was measured using Viewpoint Zebralab and assessed for 13 endpoints. Zebrafish acquisition and analysis program (ZAAP), a custom program designed to inventory, acquire, and manage zebrafish data, was used to collect developmental endpoints as either present or absent (i.e., binary responses were recorded). If mortality occurred for an embryo (at either 24 or 120 hpf), the non-mortality endpoints were not measured."}
{"smiles": "O=C(Cl)C(F)(F)C(F)(F)C(F)(F)C(=O)Cl", "outcome": "inactive"}
{"smiles": "NCC(F)(F)C(F)(F)C(F)(F)C(F)(F)F", "outcome": "inactive"}
{"smiles": "OCCC(F)(F)C(F)(F)C(F)(F)C(F)(F)F", "outcome": "inactive"}
{"smiles": "FC(F)=C(F)C(F)(F)C(F)(F)C(F)(F)C(F)(F)C(F)(F)C(F)(F)F", "outcome": "inactive"}
{"smiles": "OC(O)(C(F)C(O)(O)C(F)(F)F)C(F)(F)F", "outcome": "inactive"}
{"smiles": "FC(F)(F)COC(OCC(F)(F)F)OCC(F)(F)F", "outcome": "inactive"}
{"smiles": "C[Si](C)(C)C(F)(F)C(F)(F)C(F)(F)F", "outcome": "inactive"}
{"smiles": "FC(F)(F)C(F)(F)C(F)(F)C(F)(F)C(F)(F)C(F)(F)I", "outcome": "inactive"}
{"smiles": "FC(F)C(F)(F)COCC1CO1", "note": "(stereo not given)", "outcome": "inactive"}
{"smiles": "O=S(=O)(O)CCC(F)(F)C(F)(F)C(F)(F)C(F)(F)C(F)(F)C(F)(F)F", "outcome": "inactive"}
